Rab9 prom act: activators of Rab9 promoter. Huh7 Rab9 promoter-luciferase reporter, luminescence, 24 h. Potency, µM (highest dose often 9.22 µM), without a hit: top-dose activation, negative = inhibition, most hits filed as activators. 2.8% of 320,000 active. AID 485297; note: % of control where 0% means no effect; nearly all actives have a fitted effect of over 60% in size
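Cell-based reporter: Huh7 stable for Rab9 promoter-driven luciferase, plated in reduced-serum medium with 10% FBS at 1500 cells/well, compound-treated 24 h at 37 °C, luminescence read after 10 min reagent.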
SMN2 splice up: increases expression of the SMN2 splice variant. HEK293 SMN2-luciferase splicing reporter, luminescence, 30-36 h. Potency, µM (series often up to 46.1 µM), for the others: top-dose activity change, positive = activation, most hits filed as activators. 2.8% of 210,000 active. AID 1458; note: % of control where 0% means no effect; nearly all actives have a fitted effect of over 55% in size
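qHTS luciferase splicing reporter: luminescence rises when SMN2 exon 7 is included in transfected HEK293 cells. Compound exposure lasted 30-36 h at 37C, with 4.5 mM final sodium butyrate as control, followed by a ONE-Glo read.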
NPC1 promoter act: NPC1 promoter activation; Huh7 NPC1 promoter luciferase reporter, 24 h; 2.4% of 320,000 active; Potency, µM (top dose mostly 9.22 µM), for inactives: at the top dose activation, most hits filed as activators; note: % of control where 0% means no effect; nearly all actives have a fitted effect of over 60% in size
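Stable NPC1-promoter luciferase Huh7 line; cpd (DMSO) 24 h, 37 °C, 5% CO2; Amplite luciferase reagent 10 min RT; luminescence readout. qHTS format.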
ELG1 genotoxic: genotoxicity induction in ELG1-luciferase HEK293T cells. HEK293T ELG1-luciferase reporter, luminescence, 16 h. Potency, µM (doses to about 46 µM), for inactives: top-dose activity change, positive = activation, most hits filed as activators. 1.3% of 330,000 active; note: % of control where 0% means no effect; nearly all actives have a fitted effect of over 60% in size
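ELG1-luciferase HEK293T cells, 2,000/well; compound pinned in; 16 hr, 37 °C, 5% CO2; ONE-Glo, 30 min RT; luminescence on CCD imager.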
Luc counter: counter-screen: inhibitors of Kinase-Glo firefly luciferase. Kinase-Glo luciferase, ATP luminescence, 8 min. Potency, µM (series often up to 38.3 µM), without a hit: at the top dose activity change, negative = inhibition, usual class: inhibitors. 0.28% of 200,000 active. AID 1379; note: % is set by controls: 0 for no effect and ±100 for the full control effect; nearly all actives have a fitted effect of over 60% in size
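Substrate mix (final 50 mM imidazole pH 7.2, 50 mM KCl, 7 mM MgCl2, 10 uM ATP, 0.01% Tween 20, 0.05% BSA) plus pin-tool compound, then Kinase-Glo detection mix; 8 min ambient, luminescence read.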
FLuc counter: firefly luciferase modulation, counter-screen for miR-21 project | P08659 | purified FLuc, Km substrates, luminescence inhibition | Potency, µM (titrated, usually from 57.5 µM), for the others: top-dose activity change, negative = inhibition, hits mostly inhibitors | 6.9% of 360,000 active | AID 588342;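 note: plate controls were vehicle for no effect and reference inhibitor for full effect; nearly all actives have a fitted effect of over 55% in size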
Target sequence (P08659 whole entry, looked up): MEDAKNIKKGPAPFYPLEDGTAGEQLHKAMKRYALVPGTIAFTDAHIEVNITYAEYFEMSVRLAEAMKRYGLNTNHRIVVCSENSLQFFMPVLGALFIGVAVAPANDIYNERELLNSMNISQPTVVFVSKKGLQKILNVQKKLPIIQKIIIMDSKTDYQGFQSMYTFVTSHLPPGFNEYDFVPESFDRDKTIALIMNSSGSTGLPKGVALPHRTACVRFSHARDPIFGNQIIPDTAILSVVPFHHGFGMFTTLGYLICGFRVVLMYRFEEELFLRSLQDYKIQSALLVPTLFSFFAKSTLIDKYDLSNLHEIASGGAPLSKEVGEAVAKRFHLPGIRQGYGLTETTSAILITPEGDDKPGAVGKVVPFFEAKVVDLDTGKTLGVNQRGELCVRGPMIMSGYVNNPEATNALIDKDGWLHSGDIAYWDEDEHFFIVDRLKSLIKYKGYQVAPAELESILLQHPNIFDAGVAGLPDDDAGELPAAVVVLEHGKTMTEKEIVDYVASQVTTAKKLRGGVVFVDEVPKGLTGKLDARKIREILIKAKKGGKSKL
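Biochemical qHTS of compounds, final roughly 60 µM downward over six points, against 10 nM purified firefly luciferase using Km concentrations of substrates (10 uM D-luciferin, 10 uM ATP) in Tris acetate pH 7.5 buffer; luminescence output.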
* = called active by the depositor; ? = inconclusive; nt = no result shown; [ ] = dose if it differs, or a comment. Shown are actives, neighbours in structure and some others; about 7.5% of the full set was active somewhere. Calls come from the whole dose curve; as a rule, active = well fitted curve in the direction sought with a large enough effect; inconclusive = small, poorly fitted or top-dose-only effect, or another doubt; inactive = no such curve, though single readings can be large; an effect the other way counts as inactive or inconclusive. Potency is the fitted concentration of half-maximal effect.

SMILES	Rab9 prom act	SMN2 splice up	NPC1 promoter act	ELG1 genotoxic	Luc counter	FLuc counter
CN1C[C@H](c2ccccc2)C(O)([C@]2(c3ccccc3)CN(C)C[C@@H](c3ccccc3)C2=O)[C@H](c2ccccc2)C1 (stereo partly specified)	nt	-10%[9.22 µM]	nt	nt	-5%[7.66 µM]	nt
CCCC(=O)Nc1ccc(Br)cn1	24%	23%	0%	-7%	-2%	-4%
CC(C)n1c(=O)c2oc3ccccc3c2n(CC(=O)Nc2ccccc2Cl)c1=O	nt	nt	nt	nt	nt	-1%
Cc1ccc(-c2nc3ccccc3s2)cc1NC(=O)c1ccc2c(c1)OCO2	-3%	-4%	11%	-1%	0%	4.8µM*
Cc1ccc(NC(=O)c2noc3c2CCCCC3)cc1	0.5µM*	11µM*	0.56µM*	?	-10%	9.5µM*
Oc1oc(-c2ccccc2)nc1C=NCc1ccccc1	25%	9%	?	21µM*	4%	17µM*
COc1cccc(C(=O)NC(=O)Nc2cc(C)[nH]n2)c1	1.6µM*	nt	2µM*	?	nt	9.5µM*
COC(=O)[C@H]1CC2(CC=C(C)C)C(=O)[C@@](CC=C(C)C)(C(=O)C(C(=O)c3ccccc3)=C2OC)C1(C)C (tested in a mixture with another compound)	nt	-5%	nt	nt	1%	nt
Cn1nnnc1SCCCNCc1cccc(OCc2ccccc2)c1	nt	nt	nt	nt	nt	-2%
CC(C)NC(=O)c1ccc2c3n(nc2c1)-c1ccc(Cl)cc1CO3	1.4µM*	nt	1.3µM*	?	nt	1.9µM*
Cc1cccc(Nc2nnc(SCC(=O)NCc3cccs3)s2)c1C	-3%	8%	-4%	-1%	0%	-17%
CCOc1ccc(-n2nc(CO)c(C(=O)NCc3cccc(OC)c3)n2)cc1	nt	-14%	nt	nt	nt	15µM*
c1ccc2sc(SSc3nc4ccccc4s3)nc2c1	nt	1%	nt	nt	nt	nt
COc1ccc(-c2noc(CC(=O)Nc3ccc(Br)cc3C)n2)cc1	nt	nt	nt	nt	nt	2%
O=C(Oc1ccccc1)N1CCC2(CC1)CCN(c1ccccn1)CC2	nt	-64%	nt	nt	0%	nt
COc1ccc(N2CCN(C(=O)c3ccc4nc(N5CCCCC5)sc4c3)CC2)cc1	16%	-6%	15%	23µM*	1%	?
CCC(=O)Nc1cccc(C(=O)OCC(=O)c2ccccc2Cl)c1	?	26%	3.2µM*	?	-1%	7.6µM*
Nc1ccc([N+](=O)[O-])c(N)c1	nt	-1%	nt	nt	nt	nt
CC(=O)[C@H](CC(C)C)NC(=O)[C@@H](CC(C)C)NC(=O)[C@H](CC(C)C)NC(=O)OCc1ccccc1	nt	nt	nt	nt	2%	nt
N#C/C(=C\c1ccccc1C(=O)O)c1nc2ccccc2[nH]1	-3%[1.84 µM]	nt	-2%	1%	nt	-16%
N/C(=N\OC(=O)c1ccc(F)cc1)c1nonc1N	-8%	11%	-2%	4%	11µM*	1.5µM*
COC(=O)c1ccc(C2=NOC(C)(c3sc(-c4ccccc4)nc3C)C2)cc1 (stereo unspecified)	0%	nt	2%	4%	nt	?
CCCCCC(=O)OCCc1c(C)nc2nc[nH]n2c1=O	-18%	13%	1%	-2%	1%	-17%
COc1ccc(C(=O)c2ccc(Cl)cc2)cc1	27%	-9%	15%	21µM*	-1%	?
COc1cccc(OCc2cc(C(=O)N3CCN(C4CCCC4)CC3)no2)c1	-5%	nt	1%	1%	nt	-5%
SMILES	Rab9 prom act	SMN2 splice up	NPC1 promoter act	ELG1 genotoxic	Luc counter	FLuc counter
O=C(Nc1ccc2c(c1)OCO2)c1cncc(Br)c1	?	21%	?	6%	-8%	27µM*
CSc1cccc(NC(=O)c2sc3nc4n(c(=O)c3c2C)CCC4)c1	?	nt	3.5µM*	?	nt	27µM*
COCC(=O)Nc1nc2ccccc2s1	nt	20%	nt	nt	-3%	?
Cc1ccc(C)c(N2CCN(C(=O)c3ccc(NC(=O)c4nsc5ccccc45)cc3)CC2)c1	nt	nt	nt	nt	nt	17µM*
O=C(NCCc1csc2nc(-c3ccccc3F)nn12)C(=O)Nc1cc(F)ccc1F	nt	nt	nt	nt	nt	3%
CC1CCCN(c2ccc(C(=O)NCc3ccccc3)cn2)C1 (stereo unspecified)	?	?	17%	5%	2%	?
COc1ccc(C(=O)Nc2ccc(-c3n[nH]c(=S)o3)cc2)cc1	?	nt	29%	?	nt	3µM*
CCOc1ccc2nc(NC(=O)c3ccoc3C)sc2c1	0.5µM*	2.5µM*	0.56µM*	?	2.8µM*	0.48µM*
COCCN(CCOC)c1nc(-c2ccc(C)cc2)nc2ccccc12	29%	nt	21%	-4%	nt	13µM*
COc1ccc(NC(=O)CSc2nc(N)cc(=O)[nH]2)cc1S(=O)(=O)N1CCCCC1	2%	nt	-2%	-3%	nt	0%
COc1cccc(-n2c(=O)c3sc4ccccc4c3n(CC(=O)NC3CCCCC3)c2=O)c1	nt	9%	nt	nt	nt	0%
Cc1ccc2c(c1)Cc1nc3ccccc3nc1-2	?	?	4%	-2%	8.9µM*	1.1µM*
CCCc1cc(C(=O)Nc2cc(Br)ccc2O)no1	25%	?	16%	13µM*	3%	?
COc1ccc(OC)c2c1C(=O)c1ccccc1C2=O	-6%	-10%	1%	-2%	-3%	4%
O=C(Nc1ccc2c(c1)OCCO2)c1ccc(CN2CCOCC2)cc1	3.5µM*	2%	28%	4%	3%	11µM*
CCOc1ccc(NC(=S)N(CCOC)C2CCN(C(C)C)CC2)cc1	-3%	nt	-1%	-2%	nt	-2%
COc1cccc(NC(=O)C2CCN(C(=O)[C@@H]3Cc4ccccc4CN3C(=O)OC(C)(C)C)CC2)c1	7%	nt	-2%	-7%	nt	-8%
CC(C)c1c(C(=O)N/N=C/c2ccc(C(F)(F)F)cc2)nnn1-c1nonc1N	-4%	nt	0%	6%	nt	17µM*
O=C1NC(=O)/C(=C/c2ccc3c(c2)OC(F)(F)O3)S1	?	nt	8.2µM*	nt	nt	nt
CCc1ccc(S(=O)(=O)c2nnn3c2nc(Nc2cc(OC)ccc2OC)c2sccc23)cc1	nt	nt	nt	nt	nt	0%
COc1ccc(C(=O)O/N=C(/c2cccs2)C(C)(C)C)cc1	1%	nt	-2%	-1%	nt	-11%
O=C(/C=C/c1ccnc2ccccc12)c1cccs1	0.32µM*	7.1µM*	0.56µM*	?	13µM*	0.067µM*
CC(=O)N1CCc2cc(N=NC3=C(O)CCCC3=O)ccc21	3.5µM*	171%	?	?	-13%	15µM*
O=C1CC(c2nc(-c3cccc(Cl)c3)no2)CN1c1ccc2c(c1)OCCO2 (stereo unspecified)	nt	nt	nt	nt	nt	-1%
